One test has as its target COL4A3BP. Kind of test: pooled miR-30 sensor sort-seq; sequence = guide strand. As to conditions: shRNA.
Sequence TTAGCTACATATGTAATCTTGC showed a sensor-assay potency score (higher = more potent) of 0.206.

As to TACTTCTCTTCTGTATACCTTC, the sensor-assay potency score (higher = more potent) is -0.012.

TATCTTGTCTGTCAAGAGCAGC: the sensor-assay potency score (higher = more potent) was -1.23.

In turn, TAACTTTTCTTTATTGCCGTTG yielded a sensor-assay potency score (higher = more potent) of -0.347.

With TTATTTTTCAAAACTACCCAAC, the sensor-assay potency score (higher = more potent) is -0.396.

TTCTCTTCTGTATACCTTCATT registered a sensor-assay potency score (higher = more potent) of -1.23.

For the sequence TCGACATTCATCAAAATCGTGA, the sensor-assay potency score (higher = more potent) was -0.678.

For TTGCATAGAATGTTGTCCCTGC, the sensor-assay potency score (higher = more potent) is 0.716.

The sequence TTCTTCTACAACCAACTGCCAA registered a sensor-assay potency score (higher = more potent) of -0.938.

The sequence TTCTCCTTCTTCTACAACCAAC returned a sensor-assay potency score (higher = more potent) of -1.55.

The next test concerns the target COMMD10. The test is described as above. The note with it: shRNA.
Sequence TATTGTTTCAAGAACTAGGTGA returned a sensor-assay potency score (higher = more potent) of 0.412.

Sequence TTGCATTTATCAGTGACACTGC gave a sensor-assay potency score (higher = more potent) of 0.191.

For the sequence TTGTATAGTCTCTAGCTTGTTA, the sensor-assay potency score (higher = more potent) is 0.109.

TTGTCTAAGATGAATGTTCTCT returned a sensor-assay potency score (higher = more potent) of 0.187.

In the case of TTTTTGAAGAATCCGAGTGAGC, the sensor-assay potency score (higher = more potent) was -1.13.

Sequence TGCTTGTATAGTCTCTAGCTTG displayed a sensor-assay potency score (higher = more potent) of -1.08.

In turn, TAAGGTACACATCTTATCTTGT had a sensor-assay potency score (higher = more potent) of 0.795.

In turn, TTGAGCAGAGTGAGCCATCTGA came in with a sensor-assay potency score (higher = more potent) of -0.146.

Take TTAACAATGATCTCTATTGGTT: the sensor-assay potency score (higher = more potent) is -0.722.

In turn, TAGAAATCAAACAACTCCTTGT returned a sensor-assay potency score (higher = more potent) of 0.836.

The sequence TTCCACAAGAACTTTCTCCAGG displayed a sensor-assay potency score (higher = more potent) of -0.261.

In turn, TTCTACTAAGGTACACATCTTA came in with a sensor-assay potency score (higher = more potent) of 0.49.

A further test concerns the target COMMD1. The description is as above. The note with it: shRNA.
Sequence TTGCCATCAACTCTCCAGCTCA returned a sensor-assay potency score (higher = more potent) of -1.2.

Take TATAATGGCAACAGGTGTGTGT: the sensor-assay potency score (higher = more potent) turned out to be 0.267.

Turning to TTGACTGAGACTTGCCATCAAC, the sensor-assay potency score (higher = more potent) is -1.5.

Consider TTCTACCTCTGACAGCGTCTTC, for which the sensor-assay potency score (higher = more potent) was -0.88.

Turning to TTTGGAAATGACAGCAGCTTGG, the sensor-assay potency score (higher = more potent) is -0.686.

As to TTTCAACAACTCCAACTCCTTC, the sensor-assay potency score (higher = more potent) was -0.622.

As for TTCTTCTACCTCTGACAGCGTC, the sensor-assay potency score (higher = more potent) is -0.845.

Take TTGAGCTGAGTGCCTTGACTGA: the sensor-assay potency score (higher = more potent) was -0.799.

As for TTTGTCTTGTGGCTCTTCCAGA, the sensor-assay potency score (higher = more potent) is -0.37.

In the case of TTTGACCTCATCAAATTCCAAA, the sensor-assay potency score (higher = more potent) was -0.935.

Sequence TGATACTTTCTTCTACCTCTGA displayed a sensor-assay potency score (higher = more potent) of -0.273.

TTTTGTCTTGTGGCTCTTCCAG came in with a sensor-assay potency score (higher = more potent) of -0.915.

A further test addresses COMMD8. Described as above. The note with it: shRNA.
Regarding TCAACTGCTGAAATATCTCTTC, the sensor-assay potency score (higher = more potent) was -0.0513.

As to TATTGCTGCTTTCTCAGCCTGG, the sensor-assay potency score (higher = more potent) was -0.453.

As for TTTACATCTAGATGCAGGCTTA, the sensor-assay potency score (higher = more potent) is -0.242.

Regarding TTGATTTCATCTTTCCTACTTT, the sensor-assay potency score (higher = more potent) is -0.353.

TTCTTTTACATCTAGATGCAGG yielded a sensor-assay potency score (higher = more potent) of -0.776.

The sequence AACAGTGTGATAATCTTGGTAC registered a sensor-assay potency score (higher = more potent) of -0.396.

The values above are taken from the OligoGym collection.
Note: reference of the scale not given here.
